Test results: PubChem BioAssay (NCI)
About 83,000 compounds went through this panel and 20% of them were active in at least one assay; those are over-represented in the sample as a whole.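 In brief: 96-well plates, 48 h treatment, single concentration, percent growth endpoint.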 Unmarked numbers belong to inactive results. Calls of active or inactive are those of the source. Rule for the calls: active = growth percent below 10; inactive = the rest.

How the values were obtained:
Assay in all cases: NCI-60 one-dose screen, 48 h (100 = growth as untreated, 0 = no growth, -100 = all killed)
Settings in all cases: 10 µM unless noted
HCT-15 colon = system: HCT-15 colon
HT29 colon = system: HT29 colon
SNB-75 CNS = system: SNB-75 CNS
SNB-19 CNS = system: SNB-19 CNS
U251 CNS = system: U251 CNS
PC-3 prostate = system: PC-3 prostate
UACC-62 melanoma = system: UACC-62 melanoma
LOX IMVI melanoma = system: LOX IMVI melanoma
SK-MEL-28 melanoma = system: SK-MEL-28 melanoma
SK-MEL-5 melanoma = system: SK-MEL-5 melanoma

Row | Structure (SMILES) | growth (HCT-15 colon) | growth (HT29 colon) | growth (SNB-75 CNS) | growth (SNB-19 CNS) | growth (U251 CNS) | growth (PC-3 prostate) | growth (UACC-62 melanoma) | growth (LOX IMVI melanoma) | growth (SK-MEL-28 melanoma) | growth (SK-MEL-5 melanoma)
1 | CCOC(=O)c1sc(-c2ccc(OS(=O)(=O)c3ccc(C(C)(C)C)cc3)c(C=O)c2)nc1C | 12.5% | 19.7% | 22.9% | 29.7% | 26% | 16.2% | 46.1% | 43.3% | 81.9% | –
2 | C=CC(=O)N[C@@H](Cc1ccc(-c2cc(Cl)cc(Cl)c2)cc1)[C@@H](O)[C@H](O)C(=O)O | 104% | 87.9% | 104% | 98.1% | 92.1% | 89.4% | 89.3% | 98.4% | 107% | –
3 | CN(C)S(=O)(=O)n1cnc([C@@H]2[C@@H]3C(=O)OC[C@@H]3C[C@]23N=CN(Cc2ccccc2)C3=O)c1 | 98.4% | 89.7% | 67.5% | 98.2% | 107% | – | 106% | 101% | 108% | 102%
4 | CCN(CC)N=Nc1nn(C(=O)Nc2ccc(Cc3ccccc3)cc2)c2ccc(Cl)cc12 | 43.6% | 61.8% | 88.8% | 67.2% | 93.4% | 69.6% | 8.7% (active) | – | 70.8% | –
5 | CN(C)c1ccc(/C=N/NC(=O)COc2cc(=O)n(C)c3ccccc23)cc1 | 104% | 108% | 76.8% | 88.4% | 104% | – | 88.5% | 99.8% | 109% | 101%
6 | CCOC(=O)N1CCc2c(sc3c2C(=O)N[C@H](c2ccc(OC)cc2)N3)C1 | 106% | 86.2% | 91.7% | 90% | 96.7% | – | 91.8% | 101% | – | 99.1%
7 | CN(C)CCOC(=O)Nc1ccc(Cl)cc1 | 108% | 82.7% | 96.3% | 106% | 101% | – | 97.2% | 101% | 115% | 99%
8 | C=C1C(=O)O[C@H]2[C@H]1CC/C(COC(=O)/C=C\C(=O)NCc1ccc(Cn3c(=O)sn(-c4ccc(C#N)cc4)c3=O)cc1)=C\CC[C@@]1(C)O[C@@H]21 | -33.9% (active) | -13.2% (active) | -82.2% (active) | -65% (active) | -66.4% (active) | -62.4% (active) | -99.4% (active) | -86.8% (active) | -96.2% (active) | –
9 | CCn1c(Sc2nnc(NC(C)=O)s2)nc2c1c(=O)n(C)c(=O)n2C | 97.5% | 104% | 90% | 96.8% | 106% | 91.9% | 93.3% | 90% | 101% | –
10 | O=C1Nc2ccccc2/C1=N/N=C/c1ccsc1 | 98% | 112% | 87.8% | 95.5% | 104% | 107% | 93% | 95.1% | 110% | –
11 | Cc1c(C(=O)O)nnn1-c1nccs1 | 98% | 89.7% | 81.8% | 98.1% | 92.1% | – | 96.2% | 96.7% | – | 99.6%
12 | CCC(C)NCc1ccccc1 (configuration not stated) | 107% | 84.9% | 95.9% | 102% | 102% | – | 95.3% | 102% | 112% | 106%
13 | Cc1cc(C)on1 | 105% | 107% | 101% | 102% | 98.9% | – | 110% | 102% | 101% | 99.6%
14 | O=C(Nc1ccccn1)[C@H](O)[C@@H](O)C(=O)N1CCOCC1 | 107% | 104% | 121% | 102% | 96.1% | 94% | 108% | 104% | 114% | –
15 | Clc1ccc2c(NCCCN3CCN(c4nc(N5CCOCC5)nc5ccccc45)CC3)ccnc2c1 | -32.8% (active) | -19.2% (active) | 89.4% | 21.7% | -14.3% (active) | 37.5% | -33.1% (active) | – | -85% (active) | –
16 | CC1(C)CC(=O)c2c(ccc(C(=O)C[C@H](N)CO)c2N)O1 | 4.43% (active) | 2.53% (active) | 75.9% | 34.7% | 14.8% | – | 11% | -61.7% (active) | 38% | 47.2%
17 | CN(C)CCn1cc(-c2ccc3c(Nc4ccc(CC(=O)Nc5cccc(F)c5)cc4)ncnc3c2)cn1 | 22.1% [30 µM] | -40.7% [30 µM] (active) | -87% [30 µM] (active) | -60% [30 µM] (active) | -52.4% [30 µM] (active) | – | -81.6% [30 µM] (active) | -50.2% [30 µM] (active) | -89.6% [30 µM] (active) | –
18 | COc1ccc(-c2cc(-c3ccc(Nc4nc(Nc5ccccc5)nc(Nc5ccc(Cl)cc5)n4)cc3)nc(N)n2)cc1 | 76.6% | 52% | 55.6% | 68.7% | 24.7% | – | 58.8% | 55% | 84.8% | 60.7%
19 | CN(C)CCC(O)(Cc1ccccc1)c1ccccc1 (configuration not stated) | 108% | 103% | 102% | 112% | – | 92.9% | 117% | 99.2% | – | –
20 | N=c1ccn2c(n1)OC1C(O)C(CO)OC12 (configuration not stated) | 49.9% | 34.4% | 11.4% | 44% | 37.7% | – | 43.9% | 10.3% | 53.3% | 45.9%
21 | COc1ccc(-c2cc(-c3ccc(Nc4nc(Nc5ccccc5)nc(Nc5ccc(Cl)cc5)n4)cc3)nc(N)c2C#N)cc1 | -33.6% (active) | 6.85% (active) | 26.7% | 71.9% | -57.9% (active) | – | 22.8% | -97.3% (active) | -72.9% (active) | -21.8% (active)
22 | COc1ccc(O)c(-c2cc(-c3ccccc3)c(C#N)c(=O)[nH]2)c1 | 100% | 118% | 93.8% | 103% | 73.4% | – | 86.1% | 64.3% | 113% | 73.7%
23 | Cl.Fc1c[c-]c(-c2ccccn2)c(F)c1.[Pt].c1ccc([PH+](c2ccccc2)c2ccccc2[PH+](c2ccccc2)c2ccccc2)cc1 | -83.8% (active) | -63.3% (active) | -98.3% (active) | -94.9% (active) | -87.8% (active) | – | -85.6% (active) | -92.6% (active) | -94.5% (active) | -97.2% (active)
24 | O=C(NCCOCCOCCOCCNC(=O)c1cc2c(o1)C(=O)c1ccccc1C2=O)NC12CC3CC(CC(C3)C1)C2 | -74.7% (active) | 1.21% (active) | -99.6% (active) | -2.04% (active) | -22% (active) | – | -93.6% (active) | -46.2% (active) | -40.8% (active) | -97.7% (active)
25 | COc1ccc(-n2nnc(C(=O)NCCc3c[nH]c4ccc(F)cc34)c2C)cc1 | 104% | 86.4% | 93.7% | 105% | 92.4% | – | 98.4% | 98.6% | 109% | 102%
26 | COc1cc(-c2cc(-c3ccc(Nc4nc(Nc5ccccc5)nc(Nc5ccc(Cl)cc5)n4)cc3)nc(N)n2)cc(OC)c1OC | 62.3% | 52.4% | 56.2% | 79.6% | 42.6% | – | 49.7% | 60.2% | 86.9% | 43.1%
27 | O=c1[nH]c(=O)n(C2CC(O)C(CO)O2)cc1CO (configuration not stated) | 98.7% | 105% | 84.3% | 30.2% | 2.98% (active) | – | 79.2% | 96.1% | 101% | –
28 | COc1ccc(-c2nc3sccn3c2/C=C/C(=O)c2c[nH]c3ccccc23)cc1 | 60.5% | 79.7% | 39.1% | 92.2% | 46.2% | – | 76.1% | 37.5% | 76.7% | 58.8%
29 | COC(=O)CNC(=O)C(=O)c1c(O)c(O)c(C(C)C)c2cc(C)c(-c3c(C)cc4c(C(C)C)c(O)c(O)c(C(=O)C(=O)NCC(=O)OC)c4c3O)c(O)c12 | 18.3% | 6.08% (active) | 57.5% | 18.5% | 4.8% (active) | – | 48.5% | 21.2% | 44.7% | 50.1%
30 | CC(C)(C)N1CC(OC(N)=O)C1 | 113% | 101% | 81.6% | 106% | 101% | – | 103% | 96.3% | 109% | 102%
